# Assay results: the supplement of paper PMC10849652
# Of roughly 8,800 targets only a part is listed; those with a hit were picked by preference. About 0.5% of all pairs of compound and target were hits. Unmarked numbers belong to inactive results.
# Experiments:
# Assay in all cases: log2 fold change, soluble protein after heating vs DMSO (PISA); higher = thermal stabilisation; K562 lysate, 10 uM; active = over 0.2 and 3.5 SD of the protein, either way, in both replicates (recomputed)
# [1] = compound: NCC(=O)Nc1ccc(-n2nc(C(F)(F)F)cc2-c2ccc3c(ccc4ccccc43)c2)cc1
# Summary of the method: (§1)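 Dounce homogenisation of K562 pellets in PBS pH 7.4 with 1 mM MgCl2 produced a crude extract, used at 1 mg/mL protein. Exposure to 10 μM compound lasted 30 min, and aliquots were then heated for 3 min across 48°C-58°C, pooled and brought to 0.5% NP-40 at 4°C. The supernatant after 21,000xg for 90 min was quantified by TMTpro 16plex LC-MS/MS with channel sums equalised. Duplicate values are given as log-two fold change in thermal stability relative to solvent controls.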
# vorinostat = compound: O=C(CCCCCCC(=O)Nc1ccccc1)NO [vorinostat]
# Summary of the method: as §1
# silmitasertib = compound: O=C(O)c1ccc2c(c1)nc(Nc1cccc(Cl)c1)c1ccncc12 [silmitasertib]
# Summary of the method: as §1
# [2] = compound: O=C1NC(=O)C(c2cnc3ccccn23)=C1c1cn2c3c(cc(F)cc13)CN(C(=O)N1CCCCC1)CC2
# Summary of the method: as §1
# entospletinib = compound: c1cn2cc(-c3ccc4cn[nH]c4c3)nc(Nc3ccc(N4CCOCC4)cc3)c2n1 [entospletinib]
# Summary of the method: as §1
# Sequence of UniProt Q8TEQ6 (Q8TEQ6 whole entry, looked up): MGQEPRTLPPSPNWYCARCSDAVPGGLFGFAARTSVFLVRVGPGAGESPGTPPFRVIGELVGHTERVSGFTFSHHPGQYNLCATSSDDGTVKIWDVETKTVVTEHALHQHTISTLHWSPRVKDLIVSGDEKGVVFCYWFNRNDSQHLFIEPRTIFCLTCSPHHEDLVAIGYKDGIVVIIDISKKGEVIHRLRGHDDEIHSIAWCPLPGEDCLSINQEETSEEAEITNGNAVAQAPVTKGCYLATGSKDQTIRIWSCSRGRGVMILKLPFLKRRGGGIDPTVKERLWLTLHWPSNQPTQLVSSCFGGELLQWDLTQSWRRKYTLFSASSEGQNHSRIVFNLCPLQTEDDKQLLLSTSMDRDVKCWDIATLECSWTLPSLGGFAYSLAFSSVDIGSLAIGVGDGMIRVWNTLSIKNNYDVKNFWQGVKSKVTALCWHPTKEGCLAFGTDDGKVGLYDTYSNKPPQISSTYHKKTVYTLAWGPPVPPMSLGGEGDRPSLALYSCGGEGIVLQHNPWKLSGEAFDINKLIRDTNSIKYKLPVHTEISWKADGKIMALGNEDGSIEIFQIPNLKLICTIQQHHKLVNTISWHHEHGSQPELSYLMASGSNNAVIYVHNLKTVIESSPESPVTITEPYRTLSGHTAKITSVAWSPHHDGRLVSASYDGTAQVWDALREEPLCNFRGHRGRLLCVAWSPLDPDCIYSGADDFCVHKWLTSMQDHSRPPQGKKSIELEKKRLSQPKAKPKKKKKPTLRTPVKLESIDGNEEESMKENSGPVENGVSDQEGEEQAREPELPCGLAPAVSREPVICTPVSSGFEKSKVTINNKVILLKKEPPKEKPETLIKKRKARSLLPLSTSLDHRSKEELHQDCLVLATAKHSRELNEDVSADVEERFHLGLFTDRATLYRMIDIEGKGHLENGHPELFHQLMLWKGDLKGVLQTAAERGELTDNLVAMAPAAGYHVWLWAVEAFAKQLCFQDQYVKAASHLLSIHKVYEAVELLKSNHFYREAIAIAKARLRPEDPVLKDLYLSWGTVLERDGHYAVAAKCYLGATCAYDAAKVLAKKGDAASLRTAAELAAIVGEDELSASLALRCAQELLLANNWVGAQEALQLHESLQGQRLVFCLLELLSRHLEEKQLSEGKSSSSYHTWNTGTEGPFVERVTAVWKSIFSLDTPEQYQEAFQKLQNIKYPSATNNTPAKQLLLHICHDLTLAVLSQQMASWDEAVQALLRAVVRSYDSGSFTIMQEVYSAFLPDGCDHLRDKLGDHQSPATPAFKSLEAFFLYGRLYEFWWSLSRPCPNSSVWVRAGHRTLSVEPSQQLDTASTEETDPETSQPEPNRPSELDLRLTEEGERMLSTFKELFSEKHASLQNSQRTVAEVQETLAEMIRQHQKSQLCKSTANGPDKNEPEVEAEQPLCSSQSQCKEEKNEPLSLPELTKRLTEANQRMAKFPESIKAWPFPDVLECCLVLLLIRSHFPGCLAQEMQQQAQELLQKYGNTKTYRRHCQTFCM
# Sequence of UniProt Q14318 (Q14318 whole entry, looked up): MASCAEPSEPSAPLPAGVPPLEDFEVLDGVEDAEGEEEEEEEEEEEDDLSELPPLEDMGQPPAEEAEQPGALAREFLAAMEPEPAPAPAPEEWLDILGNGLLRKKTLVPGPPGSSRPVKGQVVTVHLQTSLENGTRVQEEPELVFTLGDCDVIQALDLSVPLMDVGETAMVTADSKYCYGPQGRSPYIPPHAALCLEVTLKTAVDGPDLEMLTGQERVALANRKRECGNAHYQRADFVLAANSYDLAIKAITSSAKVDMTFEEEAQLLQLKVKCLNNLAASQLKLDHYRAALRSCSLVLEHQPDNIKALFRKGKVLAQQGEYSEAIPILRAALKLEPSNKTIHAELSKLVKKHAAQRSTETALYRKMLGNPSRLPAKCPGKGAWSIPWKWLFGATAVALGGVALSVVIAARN
# Sequence of UniProt P22830 (P22830 whole entry, looked up): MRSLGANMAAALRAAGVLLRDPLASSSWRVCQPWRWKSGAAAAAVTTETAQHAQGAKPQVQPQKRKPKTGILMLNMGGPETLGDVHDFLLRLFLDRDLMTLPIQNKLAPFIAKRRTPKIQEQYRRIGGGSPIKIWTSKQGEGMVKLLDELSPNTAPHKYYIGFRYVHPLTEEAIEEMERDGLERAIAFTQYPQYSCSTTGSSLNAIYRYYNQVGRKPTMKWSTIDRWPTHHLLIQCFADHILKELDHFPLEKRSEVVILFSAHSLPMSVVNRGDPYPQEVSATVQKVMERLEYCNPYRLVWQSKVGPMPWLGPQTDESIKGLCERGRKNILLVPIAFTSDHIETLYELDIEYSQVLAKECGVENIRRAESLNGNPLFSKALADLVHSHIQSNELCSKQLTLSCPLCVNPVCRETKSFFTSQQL
# Sequence of UniProt Q8TB52 (Q8TB52 whole entry, looked up): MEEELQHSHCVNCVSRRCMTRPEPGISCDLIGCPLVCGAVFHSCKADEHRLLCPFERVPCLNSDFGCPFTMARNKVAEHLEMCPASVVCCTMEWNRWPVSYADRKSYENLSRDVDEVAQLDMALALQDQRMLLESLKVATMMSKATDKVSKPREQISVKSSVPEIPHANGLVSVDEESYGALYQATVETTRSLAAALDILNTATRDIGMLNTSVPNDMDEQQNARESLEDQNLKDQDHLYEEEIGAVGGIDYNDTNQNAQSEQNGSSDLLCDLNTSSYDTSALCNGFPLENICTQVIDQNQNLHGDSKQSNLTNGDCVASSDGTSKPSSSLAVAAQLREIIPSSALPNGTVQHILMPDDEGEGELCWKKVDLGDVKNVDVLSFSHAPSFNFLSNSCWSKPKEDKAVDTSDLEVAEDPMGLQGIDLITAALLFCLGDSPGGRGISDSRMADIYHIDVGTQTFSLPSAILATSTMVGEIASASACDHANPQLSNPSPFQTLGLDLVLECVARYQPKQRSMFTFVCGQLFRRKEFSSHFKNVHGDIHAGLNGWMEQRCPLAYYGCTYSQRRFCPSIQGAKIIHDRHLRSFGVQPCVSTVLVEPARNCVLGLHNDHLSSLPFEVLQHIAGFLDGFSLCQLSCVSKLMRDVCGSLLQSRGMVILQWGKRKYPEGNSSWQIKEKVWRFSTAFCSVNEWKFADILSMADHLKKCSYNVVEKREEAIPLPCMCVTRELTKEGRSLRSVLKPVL
# Sequence of UniProt Q7L8L6 (Q7L8L6 whole entry, looked up): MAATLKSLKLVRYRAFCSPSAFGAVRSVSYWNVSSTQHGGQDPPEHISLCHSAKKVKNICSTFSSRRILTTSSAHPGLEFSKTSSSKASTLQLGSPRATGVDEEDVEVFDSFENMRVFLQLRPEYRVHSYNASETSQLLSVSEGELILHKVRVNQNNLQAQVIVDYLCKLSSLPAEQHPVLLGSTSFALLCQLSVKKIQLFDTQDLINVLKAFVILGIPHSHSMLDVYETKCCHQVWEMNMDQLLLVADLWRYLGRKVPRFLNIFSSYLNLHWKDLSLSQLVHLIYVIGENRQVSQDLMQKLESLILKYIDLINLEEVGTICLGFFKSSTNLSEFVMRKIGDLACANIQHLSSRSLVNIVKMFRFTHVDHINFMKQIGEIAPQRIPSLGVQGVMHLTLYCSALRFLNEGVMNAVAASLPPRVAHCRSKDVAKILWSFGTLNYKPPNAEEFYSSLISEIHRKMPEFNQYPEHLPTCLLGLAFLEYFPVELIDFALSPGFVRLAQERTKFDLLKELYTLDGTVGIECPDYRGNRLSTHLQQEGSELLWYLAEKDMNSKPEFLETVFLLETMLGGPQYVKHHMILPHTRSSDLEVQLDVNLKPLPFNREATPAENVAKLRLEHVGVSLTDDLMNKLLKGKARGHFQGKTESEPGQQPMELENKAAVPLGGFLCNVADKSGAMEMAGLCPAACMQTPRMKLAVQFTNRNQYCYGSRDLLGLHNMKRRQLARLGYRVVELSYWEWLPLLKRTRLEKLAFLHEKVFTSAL
# Sequence of UniProt P04406 (P04406 whole entry, looked up): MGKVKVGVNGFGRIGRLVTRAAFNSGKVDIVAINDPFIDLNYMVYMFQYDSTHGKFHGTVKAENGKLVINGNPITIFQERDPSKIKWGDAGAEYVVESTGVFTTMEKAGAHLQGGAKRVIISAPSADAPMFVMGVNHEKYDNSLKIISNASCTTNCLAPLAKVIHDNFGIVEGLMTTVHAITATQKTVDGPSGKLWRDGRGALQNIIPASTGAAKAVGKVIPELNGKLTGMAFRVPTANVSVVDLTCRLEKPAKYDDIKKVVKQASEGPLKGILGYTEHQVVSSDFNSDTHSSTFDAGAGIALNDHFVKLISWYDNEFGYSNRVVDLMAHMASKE
# Sequence of UniProt Q9NWS6 (Q9NWS6 whole entry, looked up): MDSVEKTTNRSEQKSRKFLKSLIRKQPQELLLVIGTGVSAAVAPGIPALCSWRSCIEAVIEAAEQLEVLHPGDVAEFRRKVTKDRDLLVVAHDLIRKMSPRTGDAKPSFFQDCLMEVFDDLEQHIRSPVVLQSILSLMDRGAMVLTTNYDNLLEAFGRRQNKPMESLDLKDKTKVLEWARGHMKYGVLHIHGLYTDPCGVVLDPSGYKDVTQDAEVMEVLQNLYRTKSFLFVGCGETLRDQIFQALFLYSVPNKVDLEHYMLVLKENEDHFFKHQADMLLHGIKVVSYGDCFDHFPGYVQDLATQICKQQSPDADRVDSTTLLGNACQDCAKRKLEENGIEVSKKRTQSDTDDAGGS
# Sequence of UniProt Q9UET6 (Q9UET6 whole entry, looked up): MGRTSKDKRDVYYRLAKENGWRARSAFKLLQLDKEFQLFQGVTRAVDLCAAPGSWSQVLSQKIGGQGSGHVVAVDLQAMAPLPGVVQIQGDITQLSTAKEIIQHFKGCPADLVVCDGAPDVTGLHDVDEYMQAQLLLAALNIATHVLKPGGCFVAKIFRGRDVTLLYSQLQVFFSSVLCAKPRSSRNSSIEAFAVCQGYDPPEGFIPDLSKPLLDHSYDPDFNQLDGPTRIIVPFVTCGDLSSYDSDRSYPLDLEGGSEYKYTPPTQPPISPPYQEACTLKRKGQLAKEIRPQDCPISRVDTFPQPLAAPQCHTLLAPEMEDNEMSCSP
Target,log2 fold change [1],log2 fold change (vorinostat),log2 fold change (silmitasertib),log2 fold change [2],log2 fold change (entospletinib)
FBXO30 (UniProt Q8TB52),-0.01,-0.316 (active),0.042,-0.019,0.013
FKBP8 isoform 2 (UniProt Q14318),0.024,-0.219 (active),0.001,-0.028,0.018
EP400 isoform 5 (UniProt Q96L91),-0.047,-0.279 (active),0.024,-0.025,-0.021
FIG4 (UniProt Q92562),-0.037,-0.517 (active),0.017,0.056,0.052
GAPDH (UniProt P04406),0,0.309 (active),-0.033,0.014,0.003
ERCC4 (UniProt Q92889),0.026,-0.241 (active),0.002,-0.065,0.021
"EPB41, A0A2R8Y6D0",0.082,0.094,0.037,-0.08,0.016
EIF2AK2 (UniProt P19525),0.021,-0.415 (active),0.038,-0.017,0.068
FASTKD5 (UniProt Q7L8L6),0.016,-0.354 (active),0.053,0.022,-0.008
FBXO9 (UniProt Q9UK97),-0.154,-0.135,0.009,-0.046,-0.188
GEMIN5 (UniProt Q8TEQ6),0,-0.479 (active),0.004,-0.001,0.004
FAM118A (UniProt Q9NWS6),0.027,-0.834 (active),0.024,-0.003,-0.014
EXOC4 (UniProt Q96A65),0.009,-0.389 (active),0.041,-0.022,-0.006
FTSJ1 (UniProt Q9UET6),-0.024,-0.326 (active),0.024,0.009,0.05
FECH isoform 2 (UniProt P22830),-0.185,-0.401,-0.03,-0.021,0.977
ETHE1 (UniProt O95571),-0.01,-0.113,0.009,0,-0.02
